Source: PMC7862700, “An all-to-all approach to the identification of sequence-specific readers for epigenetic DNA modifications on cytosine”

Assays:
Test in all cases: DAPPL (digital affinity profiling via proximity ligation, sequencing); 10 mM Tris-HCl pH 7.5, 50 mM NaCl, 1 mM DTT, 4% glycerol, room temperature, 30 min; GST-TFs on glutathione beads, 16-mer random dsDNA library, 0.1% formaldehyde crosslink after washing; high values mean tight binding
[1] = molecular target: T1, FEV (Homo sapiens, UniProt Q99581 1-238); details: protein: recombinant; tags: N-terminal GST; dsDNA, one strand shown
T1 sequence: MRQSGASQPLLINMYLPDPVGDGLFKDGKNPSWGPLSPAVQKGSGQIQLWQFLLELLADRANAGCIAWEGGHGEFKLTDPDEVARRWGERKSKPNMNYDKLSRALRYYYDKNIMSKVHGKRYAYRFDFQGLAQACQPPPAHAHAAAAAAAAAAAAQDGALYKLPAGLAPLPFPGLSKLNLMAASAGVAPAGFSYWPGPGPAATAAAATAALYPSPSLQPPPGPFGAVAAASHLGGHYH
Procedure, shortened: (§1)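 Beads coated with glutathione captured GST-fused human transcription factors that had been expressed in yeast, and the factors were then given DNA barcodes and pooled with a tag-only sample. The pools were incubated with 200 nmole of a random double-stranded 16-mer DNA library in Tris/NaCl/DTT/glycerol buffer for 30 min at room temperature, washed, crosslinked with 0.1% formaldehyde and proximity-ligated with BsaI/T4 ligase at 37 °C for 1 h. PCR amplification and Illumina NextSeq500 sequencing came last. Binding signal is each hexamer's read frequency for a factor divided by its frequency for the tag-only sample.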

[2] = molecular target: ETV5 (Homo sapiens, UniProt P41161 1-510); details: protein: recombinant; tags: N-terminal GST; dsDNA, one strand shown
Procedure, shortened: as §1

[3] = molecular target: HSF1 (Homo sapiens, UniProt Q00613 1-529); details: protein: recombinant; tags: N-terminal GST; chain copies: 3; dsDNA, one strand shown
Procedure, shortened: as §1

[4] = molecular target: T2, SPIC (Homo sapiens, UniProt Q8N5J4 1-248); details: protein: recombinant; tags: N-terminal GST; dsDNA, one strand shown
T2 sequence: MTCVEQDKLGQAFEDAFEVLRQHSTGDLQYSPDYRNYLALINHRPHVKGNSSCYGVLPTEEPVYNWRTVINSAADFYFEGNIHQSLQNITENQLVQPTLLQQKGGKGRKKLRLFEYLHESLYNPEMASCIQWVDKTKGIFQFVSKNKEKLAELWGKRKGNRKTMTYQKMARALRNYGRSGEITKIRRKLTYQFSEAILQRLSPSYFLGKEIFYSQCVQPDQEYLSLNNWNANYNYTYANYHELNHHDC
Procedure, shortened: as §1

[5] = molecular target: ELF4 (Homo sapiens, UniProt Q99607 1-663); details: protein: recombinant; tags: N-terminal GST; dsDNA, one strand shown
Procedure, shortened: as §1

[6] = molecular target: T3, ELK4 (Homo sapiens, UniProt P28324-2 1-405); details: protein: recombinant; tags: N-terminal GST; dsDNA, one strand shown
T3 sequence: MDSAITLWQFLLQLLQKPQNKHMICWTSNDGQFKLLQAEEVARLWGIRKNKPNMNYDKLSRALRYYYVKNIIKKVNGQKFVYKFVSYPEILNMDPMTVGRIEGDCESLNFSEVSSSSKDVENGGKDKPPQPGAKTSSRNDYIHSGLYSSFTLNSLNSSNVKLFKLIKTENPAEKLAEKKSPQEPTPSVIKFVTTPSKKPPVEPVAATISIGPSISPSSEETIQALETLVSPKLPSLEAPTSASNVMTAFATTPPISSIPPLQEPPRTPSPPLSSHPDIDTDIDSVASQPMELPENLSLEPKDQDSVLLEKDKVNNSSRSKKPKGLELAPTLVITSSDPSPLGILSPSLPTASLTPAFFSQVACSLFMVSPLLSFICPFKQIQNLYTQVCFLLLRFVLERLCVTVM
Procedure, shortened: as §1

[7] = molecular target: T4, ETV2 (Homo sapiens, UniProt O00321 1-342); details: protein: recombinant; tags: N-terminal GST; dsDNA, one strand shown
T4 sequence: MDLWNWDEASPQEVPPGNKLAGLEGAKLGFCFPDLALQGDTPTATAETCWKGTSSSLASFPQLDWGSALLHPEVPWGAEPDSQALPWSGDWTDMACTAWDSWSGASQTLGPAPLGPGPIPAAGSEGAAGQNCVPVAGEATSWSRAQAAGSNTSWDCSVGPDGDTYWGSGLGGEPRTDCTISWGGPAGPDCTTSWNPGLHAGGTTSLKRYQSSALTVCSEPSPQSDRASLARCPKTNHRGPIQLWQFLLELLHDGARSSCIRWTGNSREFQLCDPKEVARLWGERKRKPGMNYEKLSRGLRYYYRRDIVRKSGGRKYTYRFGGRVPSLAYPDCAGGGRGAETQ
Procedure, shortened: as §1

[8] = molecular target: T5, ELF3 (Homo sapiens, UniProt P78545 1-371); details: protein: recombinant; tags: N-terminal GST; dsDNA, one strand shown
T5 sequence: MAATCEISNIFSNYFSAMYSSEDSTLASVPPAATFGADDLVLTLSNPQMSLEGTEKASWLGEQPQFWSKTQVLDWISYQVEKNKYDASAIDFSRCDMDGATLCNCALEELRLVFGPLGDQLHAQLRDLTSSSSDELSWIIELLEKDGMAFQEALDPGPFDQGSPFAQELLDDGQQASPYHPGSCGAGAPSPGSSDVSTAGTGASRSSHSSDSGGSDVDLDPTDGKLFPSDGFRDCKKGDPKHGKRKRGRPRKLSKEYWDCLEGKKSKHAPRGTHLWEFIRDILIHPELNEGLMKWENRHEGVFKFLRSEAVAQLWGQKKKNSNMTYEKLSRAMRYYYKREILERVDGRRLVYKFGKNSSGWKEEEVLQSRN
Procedure, shortened: as §1

[9] = molecular target: CRX (Homo sapiens, UniProt O43186 1-299); details: protein: recombinant; tags: N-terminal GST; dsDNA, one strand shown
Procedure, shortened: as §1

[10] = molecular target: ETV1 (Homo sapiens, UniProt P50549 1-477); details: protein: recombinant; tags: N-terminal GST; dsDNA, one strand shown
Procedure, shortened: as §1

[11] = molecular target: T6, ERF (Homo sapiens, UniProt P50548 1-548); details: protein: recombinant; tags: N-terminal GST; dsDNA, one strand shown
T6 sequence: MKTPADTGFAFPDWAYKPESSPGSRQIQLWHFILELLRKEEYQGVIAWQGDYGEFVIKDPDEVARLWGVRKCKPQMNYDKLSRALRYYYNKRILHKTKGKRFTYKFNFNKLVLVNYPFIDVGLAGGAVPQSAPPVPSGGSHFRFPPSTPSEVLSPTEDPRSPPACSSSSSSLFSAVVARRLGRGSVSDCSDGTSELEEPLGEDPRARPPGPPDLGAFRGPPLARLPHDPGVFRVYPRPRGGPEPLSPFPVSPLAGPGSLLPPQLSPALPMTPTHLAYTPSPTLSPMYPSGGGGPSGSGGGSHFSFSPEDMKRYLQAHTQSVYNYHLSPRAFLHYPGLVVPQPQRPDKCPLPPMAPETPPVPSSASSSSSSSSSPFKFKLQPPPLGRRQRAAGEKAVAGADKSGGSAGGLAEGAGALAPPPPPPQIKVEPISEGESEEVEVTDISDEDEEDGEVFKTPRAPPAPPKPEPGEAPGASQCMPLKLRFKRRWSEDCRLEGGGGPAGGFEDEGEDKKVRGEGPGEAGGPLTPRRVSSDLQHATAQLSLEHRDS
Procedure, shortened: as §1

[12] = molecular target: T7, ETV3L (Homo sapiens, UniProt Q6ZN32 1-361); details: protein: recombinant; tags: N-terminal GST; dsDNA, one strand shown
T7 sequence: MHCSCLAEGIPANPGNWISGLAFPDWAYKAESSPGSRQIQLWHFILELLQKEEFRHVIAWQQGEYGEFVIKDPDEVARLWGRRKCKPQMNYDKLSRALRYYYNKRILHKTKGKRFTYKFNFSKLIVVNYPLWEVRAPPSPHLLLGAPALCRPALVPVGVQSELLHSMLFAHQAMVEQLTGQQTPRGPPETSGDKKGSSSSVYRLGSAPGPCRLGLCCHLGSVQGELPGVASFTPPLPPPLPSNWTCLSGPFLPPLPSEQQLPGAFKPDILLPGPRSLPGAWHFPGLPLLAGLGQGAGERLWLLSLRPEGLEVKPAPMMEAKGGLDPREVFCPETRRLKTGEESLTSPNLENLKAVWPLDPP
Procedure, shortened: as §1

[13] = molecular target: T8, ETS2 (Homo sapiens, UniProt P15036 1-469); details: protein: recombinant; tags: N-terminal GST; dsDNA, one strand shown
T8 sequence: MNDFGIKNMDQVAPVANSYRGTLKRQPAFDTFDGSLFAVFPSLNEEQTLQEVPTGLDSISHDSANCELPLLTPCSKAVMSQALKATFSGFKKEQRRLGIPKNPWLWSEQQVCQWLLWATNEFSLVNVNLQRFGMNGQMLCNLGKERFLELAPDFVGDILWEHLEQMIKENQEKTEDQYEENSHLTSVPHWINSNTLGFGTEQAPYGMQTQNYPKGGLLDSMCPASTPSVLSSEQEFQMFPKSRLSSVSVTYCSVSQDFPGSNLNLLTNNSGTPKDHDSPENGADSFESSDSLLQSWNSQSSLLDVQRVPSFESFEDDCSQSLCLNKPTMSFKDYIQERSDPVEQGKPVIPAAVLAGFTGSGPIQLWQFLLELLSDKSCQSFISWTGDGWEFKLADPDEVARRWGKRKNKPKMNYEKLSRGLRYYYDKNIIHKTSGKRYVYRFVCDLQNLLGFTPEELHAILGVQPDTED
Procedure, shortened: as §1

[14] = molecular target: T9, SPDEF (Homo sapiens, UniProt O95238 1-335); details: protein: recombinant; tags: N-terminal GST; dsDNA, one strand shown
T9 sequence: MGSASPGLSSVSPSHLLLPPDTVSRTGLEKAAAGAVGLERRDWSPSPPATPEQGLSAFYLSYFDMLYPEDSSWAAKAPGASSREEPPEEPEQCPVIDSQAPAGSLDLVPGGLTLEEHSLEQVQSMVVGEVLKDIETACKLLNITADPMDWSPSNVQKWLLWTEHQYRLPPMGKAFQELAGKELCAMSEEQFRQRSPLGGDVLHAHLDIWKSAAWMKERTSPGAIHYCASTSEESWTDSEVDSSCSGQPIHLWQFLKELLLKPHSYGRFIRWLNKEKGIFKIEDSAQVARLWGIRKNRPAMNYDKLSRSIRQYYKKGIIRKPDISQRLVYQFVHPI
Procedure, shortened: as §1

[15] = molecular target: T10, ETV7 (Homo sapiens, UniProt Q9Y603 1-341); details: protein: recombinant; tags: N-terminal GST; dsDNA, one strand shown
T10 sequence: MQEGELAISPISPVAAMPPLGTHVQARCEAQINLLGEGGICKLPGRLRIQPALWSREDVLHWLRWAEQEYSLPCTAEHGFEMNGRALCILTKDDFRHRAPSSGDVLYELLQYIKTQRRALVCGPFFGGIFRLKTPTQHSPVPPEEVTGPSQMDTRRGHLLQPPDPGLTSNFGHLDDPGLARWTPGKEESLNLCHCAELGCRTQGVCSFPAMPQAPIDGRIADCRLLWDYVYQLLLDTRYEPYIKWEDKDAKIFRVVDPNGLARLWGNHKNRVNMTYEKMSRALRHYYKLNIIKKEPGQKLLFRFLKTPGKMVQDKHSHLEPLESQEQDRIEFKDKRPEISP
Procedure, shortened: as §1

[16] = molecular target: T11, ELF5 (Homo sapiens, UniProt Q9UKW6-2 1-255); details: protein: recombinant; tags: N-terminal GST; dsDNA, one strand shown
T11 sequence: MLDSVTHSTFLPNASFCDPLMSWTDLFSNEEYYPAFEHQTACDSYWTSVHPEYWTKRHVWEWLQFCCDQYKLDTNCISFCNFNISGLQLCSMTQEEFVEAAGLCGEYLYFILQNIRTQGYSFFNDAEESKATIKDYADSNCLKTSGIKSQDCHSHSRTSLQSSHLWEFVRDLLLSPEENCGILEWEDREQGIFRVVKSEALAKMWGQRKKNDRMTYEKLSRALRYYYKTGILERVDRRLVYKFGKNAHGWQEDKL
Procedure, shortened: as §1

[17] = molecular target: T12, ETV3 (Homo sapiens, UniProt P41162-2 1-143); details: protein: recombinant; tags: N-terminal GST; dsDNA, one strand shown
T12 sequence: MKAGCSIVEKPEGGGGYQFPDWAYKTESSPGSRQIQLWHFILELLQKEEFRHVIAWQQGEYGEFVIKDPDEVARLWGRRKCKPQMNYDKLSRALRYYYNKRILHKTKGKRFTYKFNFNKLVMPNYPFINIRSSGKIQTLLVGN
Procedure, shortened: as §1

[18] = molecular target: ETV6 (Homo sapiens, UniProt P41212 1-452); details: protein: recombinant; tags: N-terminal GST; dsDNA, one strand shown
Procedure, shortened: as §1

Sequence of ETV6 (P41212 whole entry): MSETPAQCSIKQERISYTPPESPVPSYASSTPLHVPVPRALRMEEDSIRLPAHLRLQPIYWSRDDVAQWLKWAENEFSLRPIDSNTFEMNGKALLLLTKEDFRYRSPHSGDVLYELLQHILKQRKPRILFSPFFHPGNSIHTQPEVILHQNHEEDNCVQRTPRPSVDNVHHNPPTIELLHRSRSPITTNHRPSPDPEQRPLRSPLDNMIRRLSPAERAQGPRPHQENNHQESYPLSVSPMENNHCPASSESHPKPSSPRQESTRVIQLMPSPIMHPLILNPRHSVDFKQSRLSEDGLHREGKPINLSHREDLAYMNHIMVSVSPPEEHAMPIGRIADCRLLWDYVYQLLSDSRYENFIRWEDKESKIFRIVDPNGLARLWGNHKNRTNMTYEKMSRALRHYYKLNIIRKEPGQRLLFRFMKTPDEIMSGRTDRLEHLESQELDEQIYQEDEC
Sequence of CRX (O43186 whole entry): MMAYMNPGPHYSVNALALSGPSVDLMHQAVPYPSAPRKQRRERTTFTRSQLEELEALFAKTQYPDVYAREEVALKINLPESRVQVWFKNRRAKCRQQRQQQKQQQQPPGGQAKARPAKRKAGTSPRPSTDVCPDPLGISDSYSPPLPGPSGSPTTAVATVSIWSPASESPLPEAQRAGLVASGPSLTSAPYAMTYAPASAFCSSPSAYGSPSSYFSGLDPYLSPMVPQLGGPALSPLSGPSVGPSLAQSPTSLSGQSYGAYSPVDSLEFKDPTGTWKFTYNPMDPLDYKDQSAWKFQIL
Sequence of ETV5 (P41161 whole entry): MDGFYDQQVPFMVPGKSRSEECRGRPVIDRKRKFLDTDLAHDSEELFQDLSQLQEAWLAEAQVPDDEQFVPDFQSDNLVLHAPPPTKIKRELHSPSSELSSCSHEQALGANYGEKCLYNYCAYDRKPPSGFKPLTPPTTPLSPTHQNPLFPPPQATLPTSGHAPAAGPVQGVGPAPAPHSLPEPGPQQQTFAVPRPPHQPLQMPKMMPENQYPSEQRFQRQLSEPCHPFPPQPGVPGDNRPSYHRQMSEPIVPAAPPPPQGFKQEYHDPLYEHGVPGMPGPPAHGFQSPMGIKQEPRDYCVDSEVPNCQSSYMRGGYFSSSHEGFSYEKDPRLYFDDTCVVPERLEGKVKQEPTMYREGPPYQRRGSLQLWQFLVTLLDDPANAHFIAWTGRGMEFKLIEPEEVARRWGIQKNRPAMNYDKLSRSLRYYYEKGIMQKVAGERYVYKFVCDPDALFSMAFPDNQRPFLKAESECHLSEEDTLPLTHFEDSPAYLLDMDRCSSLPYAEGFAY
Sequence of ETV1 (P50549 whole entry): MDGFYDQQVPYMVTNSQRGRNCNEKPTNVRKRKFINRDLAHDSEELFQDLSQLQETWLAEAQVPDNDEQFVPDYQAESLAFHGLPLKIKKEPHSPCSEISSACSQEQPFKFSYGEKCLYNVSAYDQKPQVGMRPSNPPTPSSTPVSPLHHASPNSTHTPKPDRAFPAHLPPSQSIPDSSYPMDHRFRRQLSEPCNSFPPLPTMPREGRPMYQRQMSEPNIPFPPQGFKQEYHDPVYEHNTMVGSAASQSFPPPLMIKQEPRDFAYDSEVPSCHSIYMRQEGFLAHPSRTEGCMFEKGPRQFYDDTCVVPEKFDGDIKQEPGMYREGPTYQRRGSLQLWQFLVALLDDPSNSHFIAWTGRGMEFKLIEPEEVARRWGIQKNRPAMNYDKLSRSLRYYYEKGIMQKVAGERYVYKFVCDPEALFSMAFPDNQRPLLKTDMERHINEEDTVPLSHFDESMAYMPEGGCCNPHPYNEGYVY
Sequence of HSF1 (Q00613 whole entry): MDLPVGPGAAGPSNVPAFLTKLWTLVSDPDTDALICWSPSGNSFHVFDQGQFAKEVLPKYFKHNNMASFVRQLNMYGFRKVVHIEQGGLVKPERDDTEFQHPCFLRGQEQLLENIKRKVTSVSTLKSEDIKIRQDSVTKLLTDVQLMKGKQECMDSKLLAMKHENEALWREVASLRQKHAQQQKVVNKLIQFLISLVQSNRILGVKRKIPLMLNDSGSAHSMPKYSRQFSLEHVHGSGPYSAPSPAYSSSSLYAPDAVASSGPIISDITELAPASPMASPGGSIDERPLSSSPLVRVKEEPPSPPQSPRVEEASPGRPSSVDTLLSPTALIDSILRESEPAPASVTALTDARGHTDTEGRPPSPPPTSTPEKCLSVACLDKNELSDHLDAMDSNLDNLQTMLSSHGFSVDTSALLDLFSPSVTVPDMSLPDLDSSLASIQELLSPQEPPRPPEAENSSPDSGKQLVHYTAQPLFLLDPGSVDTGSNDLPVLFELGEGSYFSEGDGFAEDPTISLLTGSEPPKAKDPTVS
Sequence of ELF4 (Q99607 whole entry): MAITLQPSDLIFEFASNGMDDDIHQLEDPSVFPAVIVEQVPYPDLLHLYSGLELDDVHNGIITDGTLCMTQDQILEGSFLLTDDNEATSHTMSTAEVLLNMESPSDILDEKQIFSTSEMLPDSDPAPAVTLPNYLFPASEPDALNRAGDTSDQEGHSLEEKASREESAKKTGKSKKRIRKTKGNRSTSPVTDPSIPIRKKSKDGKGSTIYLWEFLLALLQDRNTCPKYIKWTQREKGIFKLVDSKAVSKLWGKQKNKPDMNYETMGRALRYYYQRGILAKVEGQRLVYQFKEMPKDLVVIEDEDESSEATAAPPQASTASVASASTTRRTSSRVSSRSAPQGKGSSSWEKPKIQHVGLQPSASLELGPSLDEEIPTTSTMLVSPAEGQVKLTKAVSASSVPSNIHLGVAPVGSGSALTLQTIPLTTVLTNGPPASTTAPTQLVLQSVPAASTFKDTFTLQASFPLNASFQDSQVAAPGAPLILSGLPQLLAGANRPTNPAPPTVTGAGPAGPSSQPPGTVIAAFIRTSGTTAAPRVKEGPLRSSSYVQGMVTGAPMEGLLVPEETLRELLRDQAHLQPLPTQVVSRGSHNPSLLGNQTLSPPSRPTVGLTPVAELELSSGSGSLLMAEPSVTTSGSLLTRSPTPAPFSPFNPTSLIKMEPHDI

CCTCGA
binding signal [1]: 1.21 fold enrichment (6-mer frequency, TF over GST control) | binding signal [2]: 1.27 fold enrichment (6-mer frequency, TF over GST control) | binding signal [3]: 1.75 fold enrichment (6-mer frequency, TF over GST control) | binding signal [4]: 1.29 fold enrichment (6-mer frequency, TF over GST control) | binding signal [5]: 1.35 fold enrichment (6-mer frequency, TF over GST control) | binding signal [6]: 1.38 fold enrichment (6-mer frequency, TF over GST control) | binding signal [7]: 1.55 fold enrichment (6-mer frequency, TF over GST control) | binding signal [8]: 1.25 fold enrichment (6-mer frequency, TF over GST control) | binding signal [9]: 1.26 fold enrichment (6-mer frequency, TF over GST control) | binding signal [10]: 1.15 fold enrichment (6-mer frequency, TF over GST control) | binding signal [11]: 1.28 fold enrichment (6-mer frequency, TF over GST control) | binding signal [12]: 1.35 fold enrichment (6-mer frequency, TF over GST control) | binding signal [13]: 1.21 fold enrichment (6-mer frequency, TF over GST control) | binding signal [14]: 1.23 fold enrichment (6-mer frequency, TF over GST control) | binding signal [15]: 1.42 fold enrichment (6-mer frequency, TF over GST control) | binding signal [16]: 1.34 fold enrichment (6-mer frequency, TF over GST control) | binding signal [17]: 1.26 fold enrichment (6-mer frequency, TF over GST control) | binding signal [18]: 1.29 fold enrichment (6-mer frequency, TF over GST control)
